# Measurements taken from the supplement of paper PMC9446081.
# Hit rate of the full screen: of about 39,000 compounds, about 220 (0.56%) showed activity. What follows is part of a selection rich in actives, with near analogues and random picks from the rest. A number with no mark means an inactive call.
# Tested on: Escherichia coli K-12 BW25113
# Experiment: relative growth (OD600 normalised to plate interquartile mean) (fraction); higher = less growth inhibition, active = 0.2 or less
# Conditions: 50 µM; LB; incubation time: overnight (16-24 h)
# 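Note: Wild-type cells incubated without shaking, value is the mean of two biological replicates.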
row,Compound,relative growth
1,CN(C)CCOC(c1ccccc1)c1ccccc1.Cn1c(=O)c2[nH]c(Cl)nc2n(C)c1=O,0.0491 (active)
2,C[C@@H]1CCCCO[C@@H](CN(C)S(=O)(=O)c2cccs2)[C@@H](C)CN([C@H](C)CO)C(=O)c2cc(NC(=O)Nc3ccccc3)ccc2O1,1.02
3,C[C@@H]1CN([C@@H](C)CO)C(=O)c2cc(C#Cc3ccc(F)cc3)cnc2O[C@@H]1CN(C)Cc1ccccn1,0.995
4,CO/N=C1\CN(c2nc3c(cc2F)c(=O)c(C(=O)O)cn3C2CC2)C[C@@H]1CN,0.154 (active)
5,COC1=C(OC)C(=O)C(CCCCCCCCCC[P+](c2ccccc2)(c2ccccc2)c2ccccc2)=C(C)C1=O,0.0727 (active)
6,CC(C)[C@@H](CC[C@@H](C)[C@H]1CC[C@H]2[C@@H]3[C@H](O)C[C@H]4C[C@@H](NCCCNCCCCN)CC[C@]4(C)[C@H]3CC[C@]12C)OS(=O)(=O)O,0.137 (active)
7,CC1=C(C(=O)O)N2C(=O)C(NC(=O)C(N)c3ccccc3)C2SC1 (stereo unspecified),1.03
8,NCC1CCC(N)C(OC2C(N)CC(N)C(OC3OC(CO)C(O)C(N)C3O)C2O)O1 (stereo unspecified),0.947
9,NC(=O)[C@@H]1C(=O)C[C@@H]2C[C@@H]3Cc4cccc(O)c4C(=O)[C@@H]3C(=O)[C@]2(O)C1=O,0.164 (active)
10,COc1ccccc1CNC(=O)C[C@@H]1C[C@@H]2c3cc(NC(=O)NC4CCCC4)ccc3O[C@@H]2[C@H](CO)O1,0.983
11,C[C@@H]1CCCCO[C@H](CN(C)C)[C@H](C)CN([C@@H](C)CO)C(=O)c2cc(NS(=O)(=O)c3cn(C)cn3)ccc2O1,0.994
12,Cc1ccc(S(=O)(=O)Nc2ccc3c(c2)C(=O)N([C@@H](C)CO)C[C@H](C)[C@H](CN(C)S(C)(=O)=O)OCCCC[C@@H](C)O3)cc1,1
13,O=C(/C=C/c1cccc(-c2cn(-c3cccc(C(=O)N4CCC5(CC4)C(=O)NCN5c4ccccc4)c3)nn2)c1)NO,0.972
14,COc1ccc(S(=O)(=O)N(C)C[C@@H]2Oc3ncc(C#Cc4ccc(F)cc4)cc3C(=O)N([C@H](C)CO)C[C@@H]2C)cc1,1.05
15,C[C@@H]1CCCCO[C@@H](CN(C)CC2CCCCC2)[C@@H](C)CN([C@H](C)CO)C(=O)c2cc(NS(=O)(=O)c3ccccc3)ccc2O1,0.975
16,C[C@@H]1CN([C@H](C)CO)C(=O)c2cc(NS(=O)(=O)c3ccc(F)cc3)ccc2O[C@@H](C)CCCCO[C@@H]1CN(C)C(=O)C1CCCCC1,0.993
17,CC(C)[C@@H](CC[C@@H](C)[C@H]1CC[C@H]2[C@@H]3[C@H](O)C[C@H]4C[C@@H](NCCCNCCCCNCCCN)CC[C@]4(C)[C@H]3CC[C@]12C)OS(=O)(=O)O,0.152 (active)
18,C[C@H](CO)N1C[C@H](C)[C@@H](CN(C)C(=O)Nc2ccc(C(F)(F)F)cc2)Oc2ccc(NS(=O)(=O)c3ccc(Cl)cc3)cc2CC1=O,0.982
19,C[C@H](CO)N1C[C@H](C)[C@H](CN(C)C(=O)c2cccc(F)c2)Oc2cc(-c3cccnc3)ccc2S1(=O)=O,1.03
20,CC(C)(C)OC(=O)N1CCC(N)CC1,0.98
21,CCC1OC(=O)C(C)C(OC2CC(C)(OC)C(O)C(C)O2)C(C)C(OC2OC(C)CC(N(C)C)C2O)C(C)(O)CC(C)C(=NOCOCCOC)C(C)C(O)C1(C)O (stereo unspecified),0.613
22,Cc1noc(C)c1NC(=O)Nc1ccc2c(c1)C(=O)N([C@@H](C)CO)C[C@@H](C)[C@@H](CN(C)C(=O)c1ccccc1)OCCCC[C@@H](C)O2,0.977
23,CN(C)c1cc(NC(=O)CNC(C)(C)C)c(O)c2c1C[C@H]1C[C@H]3[C@H](N(C)C)C(=O)C(C(N)=O)=C(O)[C@@]3(O)C(=O)[C@H]1C2=O,1

row,Compound,relative growth
1,CS(=O)(=O)N(CCC#N)Cc1ccco1,1
2,C=CC1=C(C(=O)O)N2C(=O)C(NC(=O)C(=NO)c3csc(N)n3)C2SC1 (stereo unspecified),0.05 (active)
3,Cn1cnc(S(=O)(=O)N2C[C@@H](O)COC[C@H]3O[C@@H](CC(=O)N4CCN(c5ccccc5)CC4)CC[C@@H]32)c1,1.02
4,COC(=O)[C@@H](NC(=O)c1cccc(NC=O)c1O)[C@@H](C)O,1.04
5,CC(C)CC#Cc1cnc2c(c1)C(=O)N([C@@H](C)CO)C[C@@H](C)[C@@H](CN(C)C(=O)CCN1CCCCC1)O2,0.965
6,CN[C@@H]1[C@H](O[C@H]2[C@H](O[C@H]3[C@H](O)[C@@H](O)[C@H](NC(=N)N)[C@@H](O)[C@@H]3NC(=N)N)O[C@@H](C)[C@]2(O)C=O)O[C@@H](CO)[C@H](O)[C@H]1O,0.888
7,O=C(C[C@@H]1CC[C@@H]2[C@H](COC[C@H](O)CN2S(=O)(=O)c2ccccc2)O1)NCc1ccc2c(c1)OCO2,0.99
8,C[C@@H]1CN([C@H](C)CO)C(=O)c2cc(NC(=O)c3ccncc3)ccc2O[C@@H](C)CCCCO[C@H]1CN(C)Cc1ccc(C(F)(F)F)cc1,1
9,CNC(=O)NCc1ccc2c(c1)OCO2,1
10,CC(=O)O.N=C(N)NN=Cc1c(Cl)cccc1Cl,0.885
11,O=C(C[C@@H]1CC[C@H](NC(=O)c2cnccn2)[C@@H](CO)O1)NCc1ccccc1F,0.993
12,COc1ccc(S(=O)(=O)Nc2cccc3c2O[C@@H](CN(C)S(=O)(=O)c2ccc(OC)cc2)[C@H](C)CN([C@@H](C)CO)C3=O)cc1,1.01
13,CON=C(C(=O)NC1C(=O)N2C(C(=O)OC(C)OC(C)=O)=C(COC(N)=O)CSC12)c1ccco1 (stereo unspecified),0.881
14,Cl.NCCCC(=O)O [gamma-AMINOBUTYRIC ACID HYDROCHLORIDE],0.905
15,C[C@@H]1CN([C@H](C)CO)C(=O)Cc2cc(NC(=O)CCCN(C)C)ccc2O[C@@H]1CN(C)S(=O)(=O)c1ccc(Cl)cc1,0.973
16,Cc1noc(C)c1S(=O)(=O)Nc1ccc2c(c1)C(=O)N([C@@H](C)CO)C[C@H](C)[C@@H](CN(C)Cc1ccccc1)O2,0.968
17,C[C@@H]1CN([C@@H](C)CO)C(=O)c2cc(NC(=O)Nc3ccc(C(F)(F)F)cc3)ccc2O[C@H]1CN(C)C(=O)Nc1cccc2ccccc12,1.01
18,CCCCCCCCCCCCCCCCOP(=O)([O-])OCC[N+](C)(C)C,1
19,C[C@H]1CN([C@@H](C)CO)C(=O)c2cc(C#CC3(O)CCCC3)cnc2O[C@H]1CN(C)C(=O)CN(C)C,0.988
20,Clc1nc(-c2ccccn2)nc2scc(-c3ccccc3)c12,0.979
21,O=c1[nH]c(=O)n([C@H]2C[C@H](O)[C@@H](CO)O2)cc1F,0.0339 (active)
22,Cc1noc(C)c1NC(=O)Nc1cccc2c1O[C@@H](CN(C)Cc1ccc(Oc3ccccc3)cc1)[C@H](C)CN([C@H](C)CO)C2=O,0.995
23,COc1ccc2c3c(n(c2c1)C)[C@@H](CO)N(C[C@]13CN(C1)C(=O)CN1CCOCC1)C(=O)Nc1ccc(cc1)F,0.977
